Measured values reported in PubChem BioAssay AID588849 (Broad Institute, 2011).
Results with a measured potency or affinity are listed apart. Calls of active or inactive are those of the source. The rule behind the calls is not given here.

Target: CAAX prenyl protease 2 (Homo sapiens) (UniProt Q9Y256)
Test: inhibition of Ras-converting CAAX protease Rce1 – biochemical, yeast membranes, quenched-peptide fluorescence, cherry-pick, dose response (AID 588849)
Conditions: yeast membrane fractions expressing human Rce1, quenched-peptide fluorescence, 4 h; series mostly up to 10 µM

Sequence of CAAX prenyl protease 2 (Homo sapiens) (Q9Y256 whole entry, looked up): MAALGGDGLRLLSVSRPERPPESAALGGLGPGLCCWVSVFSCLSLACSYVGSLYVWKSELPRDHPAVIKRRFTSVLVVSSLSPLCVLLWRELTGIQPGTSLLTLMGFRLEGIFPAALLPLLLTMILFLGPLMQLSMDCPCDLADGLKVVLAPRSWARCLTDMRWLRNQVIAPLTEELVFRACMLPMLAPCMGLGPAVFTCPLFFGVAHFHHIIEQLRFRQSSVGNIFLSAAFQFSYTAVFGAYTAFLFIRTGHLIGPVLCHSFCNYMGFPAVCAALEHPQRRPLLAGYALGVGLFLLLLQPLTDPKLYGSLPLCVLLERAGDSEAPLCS

outcome, inactive:
Oc1c(N=NC(=S)Nc2ccccc2F)c2ccccc2n1Cc1ccccc1Cl
COCCCNC(=O)c1cc2cc3cc(OC)ccc3nc2o1
CCCCOc1ccc(-c2cc(C(F)(F)F)c(C#N)c(SCC(=O)O)n2)cc1
Cc1cccc(-c2nnc(SCc3ccc(C#N)cc3)n2Cc2ccco2)c1
Cc1cccc(NS(=O)(=O)c2ccc(C)c(C(=O)OCC(=O)Nc3cc(C)on3)c2)c1
COc1cccc(NC(=O)Nc2cccn(Cc3ccc(C)cc3)c2=O)c1
Cc1cc(C(=O)N/N=C/c2c3ccccc3cc3ccccc23)n[nH]1
CCN(CC)CCCNc1cc(C)nc2cc(-c3cccs3)nn12
CCC(=O)Nc1cc(-c2nn(CC(=O)N3CCCCC3)c(=O)c3ccccc23)ccc1N1CCOCC1
CCOc1cccc(-c2c(C(=O)N/N=C/c3c(F)cccc3Cl)nnn2-c2nonc2N)c1
O=C(Nc1ccccc1N1CCOCC1)C1CCN(S(=O)(=O)c2ccc(F)cc2)CC1
Cc1cccc(NC(=O)C2(c3ccc([N+](=O)[O-])cc3)CCCC2)c1
COc1ccc(-c2c(-c3ccsc3)oc3ccc(N4CCOCC4)cc23)cn1
CCCOc1ccccc1C(=O)NCCCC(=O)O
Cc1ccc(C(=O)c2c3ccc(C(F)(F)F)cc3nn2CCC(N)=O)cc1
Cc1cc2cc(C(=O)N3CCc4c([nH]c5ccccc45)C3c3ccccn3)ccc2o1 (stereo not given)
COC(=O)c1ccccc1NC(=O)NCc1cccnc1
NC(=NCCCCCCN=C(N)/N=C(\N)Nc1ccc(Cl)cc1)/N=C(\N)Nc1ccc(Cl)cc1
CCOC(=O)c1c(C2COc3ccccc3O2)csc1NC(=O)c1ccccc1 (stereo not given)
CCOc1ccc(NC(=O)CCSc2ccc(C)cc2)cc1
